Assay results taken from PubChem BioAssay AID1159580 (chemical genetic matrix, 2015).
Several values for one entry are separate records, joined by “and”; a condition that tells them apart may be missing. Equal values may be shown once. Hit rate of the full screen: of about 5,500 compounds, about 2,000 (36%) were called active. Not shown: some 18% with an inconclusive outcome. Rule as the data show it: active = normalized growth mostly below about 0.91 (no sharp cut-off); inconclusive = no clear call, values can overlap the other calls; inactive = mostly above about 0.92. This is one part of the list.

Assay: chemical genetic growth profiling, strain panel (AID 1159580);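 also: tested at 20 µM; growth read once vehicle control cultures reached saturation at 30 °C; 1 = growth at the plate median or of vehicle wells; lower values mean less growth of the strain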
Settings: S. cerevisiae deletion strains, growth OD

Measured: normalized growth

Nc1ccc(S(=O)(=O)Nc2ccc(Cl)nn2)cc1
inactive: locus YAL013W, strain DEP1, hits give low values 1.01 | locus YAL021C, strain ccr4, hits give low values 0.982 | locus YAL026C, strain drs2, hits give low values 0.996 | locus YAL030W, strain snc1, hits give low values 0.985 | locus YBL061C, strain skt5, hits give low values 0.984 | locus YBR009C, strain hhf1, hits give low values 0.994 | locus YBR021W, strain FUR4, hits give low values 0.977 | locus YBR023C, strain chs3, hits give low values 0.984 | locus YBR171W, strain sec66, hits give low values 0.976 | locus YBR229C, strain ROT2, hits give low values 0.995 | locus YBR231C, strain swc5, hits give low values 0.995 | locus YBR279W, strain paf1, hits give low values 0.998 | locus YCL011C, strain gbp2, hits give low values 0.987 | locus YCL016C, strain dcc1, hits give low values 0.971 | locus YCL029C, strain bik1, hits give low values 0.996 | locus YCL061C, strain MRC1, hits give low values 0.984 | locus YCL069W, strain vba3, hits give low values 0.993 | locus YCR088W, strain abp1, hits give low values 0.987 | locus YDL005C, strain med2, hits give low values 0.996 | locus YDL035C, strain GPR1, hits give low values 1.02 | locus YDL040C, strain nat1, hits give low values 0.992 | locus YDL074C, strain BRE1, hits give low values 0.978 | locus YDL101C, strain DUN1, hits give low values 1.01 | locus YDL134C, strain PPH21, hits give low values 1.01 | locus YDL185W, strain tfp1, hits give low values 1.01 | locus YDL192W, strain arf1, hits give low values 1.01 | locus YDR001C, strain nth1, hits give low values 0.987 | locus YDR069C, strain doa4, hits give low values 0.999 | locus YDR101C, strain arx1, hits give low values 0.961 | locus YDR137W, strain rgp1, hits give low values 0.996 | locus YDR150W, strain NUM1, hits give low values 0.999 | locus YDR159W, strain sac3, hits give low values 1.02 | locus YDR162C, strain NBP2, hits give low values 1.02 | locus YDR195W, strain ref2 0.968 | locus YDR297W, strain sur2, hits give low values 0.993 | locus YDR318W, strain mcm21, hits give low values 1 | locus YDR334W, strain swr1, hits give low values 0.984 | locus YDR335W, strain msn5, hits give low values 0.994 | locus YDR388W, hits give low values 1.01 | locus YDR392W, strain spt3, hits give low values 0.929 | locus YDR502C, strain sam2, hits give low values 1 | locus YEL003W, strain gim4, hits give low values 1 | locus YEL037C, strain rad23, hits give low values 0.991 | locus YEL061C, strain CIN8 (second series), hits give low values 0.992 | locus YEL061C, strain CIN8, hits give low values 1 | locus YER015W, strain faa2, hits give low values 0.973 | locus YER016W, strain bim1, hits give low values 1 | locus YER110C, hits give low values 1.01 | locus YER111C, strain swi4, hits give low values 0.986 | locus YER155C, strain BEM2 (second series), hits give low values 1 | locus YER155C, strain BEM2, hits give low values 0.998 | locus YER167W, strain BCK2, hits give low values 1.01 | locus YFR010W, strain ubp6, hits give low values 0.99 | locus YGL078C, strain dbp3, hits give low values 1 | locus YGL086W, strain mad1, hits give low values 0.988 | locus YGL167C, strain pmr1, hits give low values 0.983 | locus YGL173C, strain kem1, hits give low values 0.99 | locus YGL227W, strain vid30, hits give low values 0.979 | locus YGL240W, strain doc1, hits give low values 0.992 | locus YGL248W, strain PDE1, hits give low values 0.999 | locus YGL253W, strain hxk2, hits give low values 1 | locus YGR135W, strain pre9, hits give low values 1.06 | locus YGR252W, strain gcn5, hits give low values 1.04 | locus YHR013C, strain ard1, hits give low values 0.965 | locus YHR027C, strain rpn1, hits give low values 0.995 | locus YHR030C, strain SLT2, hits give low values 1 and 0.995 | locus YHR079C, strain IRE1 (second series), hits give low values 1.01 | locus YHR079C, strain IRE1, hits give low values 0.989 | locus YHR094C, strain hxt1, hits give low values 1.01 | locus YHR129C, strain ARP1, hits give low values 1.01 | locus YHR142W, strain chs7, hits give low values 0.994 | locus YHR200W, strain rpn10, hits give low values 1 | locus YIL066C, strain RNR3, hits give low values 0.992 | locus YIL073C, strain SPO22, hits give low values 1.07 | locus YIL125W, strain kgd1, hits give low values 0.994 | locus YIR030C, strain dcg1, hits give low values 1.01 | locus YJL092W, strain hpr5, hits give low values 0.983 | locus YJL095W, strain BCK1 (second series), hits give low values 0.988 | locus YJL095W, strain BCK1, hits give low values 1.01 and 0.984 | locus YJL115W, strain asf1, hits give low values 0.991 | locus YJL129C, strain trk1, hits give low values 1.01 | locus YJL134W, strain LCB3, hits give low values 1.01 | locus YJL154C, strain vps35, hits give low values 0.986 | locus YJL164C, strain tpk1, hits give low values 0.985 | locus YJL166W, strain qcr8, hits give low values 0.984 | locus YJL168C, strain set2, hits give low values 1 | locus YJL187C, strain SWE1 (second series), hits give low values 0.992 | locus YJL187C, strain SWE1, hits give low values 0.986
